# Test results taken from PubChem BioAssay (NCATS).
# Results filed as inconclusive are left out. A number with no mark means an inactive call. The source made the active and inactive calls. Calls follow the shape of the dose curve; as a rule, active = well fitted curve in the direction sought with a large enough effect; inconclusive = small, poorly fitted or top-dose-only effect, or another doubt; inactive = no such curve, though single readings can be large; an effect the other way counts as inactive or inconclusive.
# Tested on: not listed separately
# Assay: qHTS of pediatric cancer cell lines to identify multiple opportunities for drug repurposing: Confirmatory screen for SK-N-SH cells (AID 1347129);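 also: cells exposed to compound for 48 h before viability read; nearly all actives have a fitted effect of over 60% in size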;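 as to activity change, negative = cytotoxic: plate controls were DMSO for no effect and bortezomib control for full effect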
# Details: SK-N-SH neuroblastoma cell viability; series mostly up to 46.1 µM; activity change, negative = cytotoxic: at the top concentration
# How it was run: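 Cells (500-1,000/well) in growth media were settled 5 h at 37 degrees C, then given compounds for 48 h. Viability was read as CellTiter-Glo luminescence. Primary runs used MIPE at 11 points (0.78 nM-46 µM) and NPC at 8 points (0.59 nM-46 µM); follow-ups used 11 points.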
# Potency is read from the fitted curve at half-maximal effect.
SMILES,Potency,"activity change, negative = cytotoxic [%]"
COc1ccc(F)c(F)c1C(=O)c1cnc(NC2CCN(S(C)(=O)=O)CC2)nc1N,2.35 µM (active),–
CC=C1NC(=O)[C@H]2CSSCCC=C[C@H](CC(=O)N[C@H](C(C)C)C(=O)N2)OC(=O)[C@H](C(C)C)NC1=O,–,3.08
CN(c1ncccc1CNc1nc(Nc2ccc3c(c2)CC(=O)N3)ncc1C(F)(F)F)S(C)(=O)=O,3.72 µM (active),–
Cc1c(C)n(Cc2ccc(-c3ccccc3C(=O)O)cc2)c2ccc(C(=O)N[C@@H](C)c3ccc([N+](=O)[O-])cc3)cc12,–,1.54
CNC(=O)c1c(F)cccc1Nc1nc(Nc2cc3c(cc2OC)CCN3C(=O)CN(C)C)nc2[nH]ccc12,5.9 µM (active),–
CCCCc1nc2cc(C=CC(=O)NO)ccc2n1CCN(CC)CC,3.32 µM (active),–
O=C(C=Cc1cccnc1)NCCCCC1CCN(C(=O)c2ccccc2)CC1,–,-10.1
C[C@@H](Oc1cc(-c2cnn(C3CCNCC3)c2)cnc1N)c1c(Cl)ccc(F)c1Cl,7.43 µM (active),–
Cc1nc(N)ncc1-c1nc(N2CCOCC2)c2sc(C(C)(C)O)cc2n1,1.48 µM (active),–
CC(C)(C)c1cc(NC(=O)Nc2ccc(-c3cn4c(n3)sc3cc(OCCN5CCOCC5)ccc34)cc2)no1,20.9 µM (active),–
CC(C)c1cc(-c2n[nH]c(=O)n2-c2ccc3c(ccn3C)c2)c(O)cc1O,–,-17.5
Cc1cn(-c2cc(NC(=O)c3ccc(C)c(Nc4nccc(-c5cccnc5)n4)c3)cc(C(F)(F)F)c2)cn1,18.7 µM (active),–
Cc1ccc(-c2ncn(-c3ccc(Nc4nccc(-c5cccc(N6CCOCC6)c5)n4)cc3)n2)cn1,0.303 µM (active),–
Nc1ncnc2c1c(-c1cnc3[nH]ccc3c1)nn2C1CCCC1,1.87 µM (active),–
CN(C)Cc1c(C(=O)NCCOc2ccc(C(=O)NO)cc2)oc2ccccc12,3.72 µM (active),–
COc1ccc(-n2nc(C(N)=O)c3c2C(=O)N(c2ccc(N4CCCCC4=O)cc2)CC3)cc1,–,-11.8
CN(C)CCCN=c1c2ccccc2n(C)c2[nH]c(=O)n(C)c(=O)c12,–,-3.76
CCc1c2c(nc3ccc(O)cc13)-c1cc3c(c(=O)n1C2)COC(=O)[C@]3(O)CC,3.32 µM (active),–
Cc1nc(Nc2n[nH]c3c2CN(C(=O)N[C@H](CN(C)C)c2ccccc2)C3(C)C)c2sccc2n1,–,-4.77
CN(C)CC(C)(C)CNc1nn2c(-c3ccccc3)nnc2cc1C1CCC1,–,-19.8
COc1cccc(-c2ccc(NC(=O)C3=C(C(=O)O)CCC3)c(F)c2)c1,–,-16
CCC1=C[C@@H]2CN(C1)Cc1c([nH]c3ccccc13)[C@@](C(=O)OC)(c1cc3c(cc1OC)N(C)[C@@H]1[C@@](O)(C(=O)OC)[C@H](OC(C)=O)[C@]4(CC)C=CCN5CC[C@]31[C@@H]54)C2,5.9 µM (active),–
COc1cccc2c(NCc3ccccc3)nc(-n3c(N)nc4ccccc43)nc12,8.33 µM (active),–
CC=CC1=C(C(=O)O)N2C(=O)[C@H](NC(=O)[C@H](N)c3ccc(O)cc3)[C@@H]2SC1,–,7.33

# Tested on: Zika virus NS2B-NS3 protease
# Assay: Primary screen GU AMC qHTS for Zika virus inhibitors (AID 1347154); also: nearly all actives have a fitted effect of over 70% in size;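 as to activity change, negative = inhibition: 0% = no-inhibitor control and -100% = no-enzyme control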
# Details: Zika NS2B-NS3 unlinked protease, AMC fluorogenic substrate; series mostly up to 54.1 µM; activity change, negative = inhibition: at the top concentration
# How it was run: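 Unlinked Zika NS2B hydrophilic domain/NS3 protease domain noncovalent complex (25 nM final) in 10 mM Tris-HCl pH 8.0, 0.01% Tween 20, with AMC peptide substrate. Fluorescence (ex 340, em 450 nm) change over 15 min, room temperature; percent inhibition fitted to 4-parameter Hill equation.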
SMILES,Potency,"activity change, negative = inhibition [%]"
NC(=O)c1cccc2cn(-c3ccc([C@@H]4CCCNC4)cc3)nc12,24.1 µM (active),–
COc1cc(=C2C=c3ccccc3=N2)[nH]c1=Cc1[nH]c(C)cc1C,–,1.8
COc1ccc(F)c(F)c1C(=O)c1cnc(NC2CCN(S(C)(=O)=O)CC2)nc1N,–,6.48
CC=C1NC(=O)[C@H]2CSSCCC=C[C@H](CC(=O)N[C@H](C(C)C)C(=O)N2)OC(=O)[C@H](C(C)C)NC1=O,–,-2.56
OCCCNc1cc(-c2ccnc(Nc3cccc(Cl)c3)n2)ccn1,–,-1.69
CN(c1ncccc1CNc1nc(Nc2ccc3c(c2)CC(=O)N3)ncc1C(F)(F)F)S(C)(=O)=O,–,-0.835
Cc1c(C)n(Cc2ccc(-c3ccccc3C(=O)O)cc2)c2ccc(C(=O)N[C@@H](C)c3ccc([N+](=O)[O-])cc3)cc12,19.2 µM (active),–
CC[C@@H]1C(=O)N(C)c2cnc(Nc3ccc(C(=O)NC4CCC(N5CCN(CC6CC6)CC5)CC4)cc3OC)nc2N1C(C)C (some centres undefined),–,-8.17
CNC(=O)c1c(F)cccc1Nc1nc(Nc2cc3c(cc2OC)CCN3C(=O)CN(C)C)nc2[nH]ccc12,–,-10
COc1cc2c(Oc3ccc(NC(=O)C4(C(=O)Nc5ccc(F)cc5)CC4)cc3F)ccnc2cc1OCCCN1CCOCC1,–,-0.575
CCCCc1nc2cc(C=CC(=O)NO)ccc2n1CCN(CC)CC,–,6.26
O=C(C=Cc1cccnc1)NCCCCC1CCN(C(=O)c2ccccc2)CC1,–,12
C[C@@H](Oc1cc(-c2cnn(C3CCNCC3)c2)cnc1N)c1c(Cl)ccc(F)c1Cl,–,2.18
Cc1cc(Nc2cc(N3CCN(C)CC3)nc(Sc3ccc(NC(=O)C4CC4)cc3)n2)n[nH]1,–,-2.84
Cc1nc(N)ncc1-c1nc(N2CCOCC2)c2sc(C(C)(C)O)cc2n1,–,3
CC(C)(C)c1cc(NC(=O)Nc2ccc(-c3cn4c(n3)sc3cc(OCCN5CCOCC5)ccc34)cc2)no1,–,-0.638
NCC(=O)Nc1ccc(-n2nc(C(F)(F)F)cc2-c2ccc3c(ccc4ccccc43)c2)cc1,–,0.187
Cc1cn(-c2cc(NC(=O)c3ccc(C)c(Nc4nccc(-c5cccnc5)n4)c3)cc(C(F)(F)F)c2)cn1,–,10.6

SMILES,Potency,"activity change, negative = inhibition [%]"
Cc1ccc(-c2ncn(-c3ccc(Nc4nccc(-c5cccc(N6CCOCC6)c5)n4)cc3)n2)cn1,–,9.69
Nc1ncnc2c1c(-c1cnc3[nH]ccc3c1)nn2C1CCCC1,–,-1.12
CN(C)Cc1c(C(=O)NCCOc2ccc(C(=O)NO)cc2)oc2ccccc12,–,0.691
COc1ccc(-n2nc(C(N)=O)c3c2C(=O)N(c2ccc(N4CCCCC4=O)cc2)CC3)cc1,–,-2.28
CCC(=C(c1ccccc1)c1ccc(OCCN(C)C)cc1)c1ccccc1,–,3.06
Cc1cnc(-c2cnc(NCCNc3ccc(C#N)cn3)nc2-c2ccc(Cl)cc2Cl)[nH]1,–,-16.9
CN(C)CCCN=c1c2ccccc2n(C)c2[nH]c(=O)n(C)c(=O)c12,–,-9.39
CCc1c2c(nc3ccc(O)cc13)-c1cc3c(c(=O)n1C2)COC(=O)[C@]3(O)CC,–,7.89
Cc1nc(Nc2n[nH]c3c2CN(C(=O)N[C@H](CN(C)C)c2ccccc2)C3(C)C)c2sccc2n1,–,0.839
CN(C)CC(C)(C)CNc1nn2c(-c3ccccc3)nnc2cc1C1CCC1,–,6
COc1cccc(-c2ccc(NC(=O)C3=C(C(=O)O)CCC3)c(F)c2)c1,–,-7.34
CC(C)(O)c1cc2nc(-c3cnc(N)nc3)nc(N3CCOCC3)c2s1,–,-6.76
CCC1=C[C@@H]2CN(C1)Cc1c([nH]c3ccccc13)[C@@](C(=O)OC)(c1cc3c(cc1OC)N(C)[C@@H]1[C@@](O)(C(=O)OC)[C@H](OC(C)=O)[C@]4(CC)C=CCN5CC[C@]31[C@@H]54)C2,–,8.06
CC1=C(CO)C(=O)O[C@@H]([C@@H](C)[C@H]2CC[C@H]3[C@@H]4C[C@H]5O[C@]56[C@@H](O)C=CC(=O)[C@]6(C)[C@@H]4CC[C@]23C)C1,–,13.3
COc1cccc2c(NCc3ccccc3)nc(-n3c(N)nc4ccccc43)nc12,–,2.51
C=CC(=O)Nc1cccc(Oc2nc(Nc3ccc(N4CCN(C)CC4)cc3)ncc2Cl)c1,–,6.89
CC=CC1=C(C(=O)O)N2C(=O)[C@H](NC(=O)[C@H](N)c3ccc(O)cc3)[C@@H]2SC1,–,7.45
